# This is a sample that favours compounds with a hit; in the whole collection about 2.8% have one here.
# FEN1 inhibitor: human FEN1 inhibition; P39748; Recombinant FEN1 flap cleavage, fluorescence, 15 min; Potency, µM (highest dose often 114 µM), inactives show at the top dose activity change, negative = inhibition, most hits filed as inhibitors; 390,000 tested, 0.35% active; AID 588795; further: potency means the concentration at half of the fitted maximal effect; on the % scale 0 is the no-effect control and ±100 the full control effect; nearly all actives have a fitted effect of over 65% in size
#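 Recombinant FEN1 (10 nM) was preincubated with pin-transferred compounds for 15 min at room temperature, then flap DNA substrate (50 nM final) was added. Plates were read at 0 and 15 min, and normalized concentration–response data were fitted to a four-parameter Hill equation.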
# POLB inh: DNA polymerase beta (human) inhibition | P06746 | Pol beta primer extension/strand displacement, fluorescence kinetic | Potency, µM (series often up to 114 µM), for the others: top-dose activity change, negative = inhibition, usual class: inhibitors | 340,000 tested, 1.3% active; further: potency means the concentration at half of the fitted maximal effect; on the % scale 0 is the no-effect control and ±100 the full control effect
#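 Human Pol beta at 10 nM; strand-displacement substrate 50 nM final. Compound exposure 15 min at room temperature before start, reaction 10 min at room temperature.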
# Pol eta inh: blocks human DNA polymerase eta activity; Q9Y253; recombinant Pol eta, fluorescent DNA replication assay; Potency, µM (doses to about 114 µM), without a hit: top-dose activity change, negative = inhibition, actives largely listed as inhibitors; 390,000 tested, 1.2% active; AID 588591; further: potency means the concentration at half of the fitted maximal effect; on the % scale 0 is the no-effect control and ±100 the full control effect
#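 Pol eta (10 nM) was preincubated with compounds for 15 min at room temperature, after which fluorescent replication substrate (50 nM final) was added to start the reaction. Fluorescence was read kinetically at 0 and 10 min.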
# POLI inh: DNA polymerase iota (human) inhibition; Q9UNA4; Pol iota fluorescent replication assay, 10 min; Potency, µM (series often up to 115 µM), for inactives: at the top dose activity, negative = inhibition, most hits filed as inhibitors; 390,000 tested, 1% active; further: potency means the concentration at half of the fitted maximal effect
#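 Fluorescent replication assay read twice, at 0 min and 10 min after adding 50 nM (final) substrate. Enzyme (10 nM) and compounds were first incubated 15 min at room temperature; enzyme-free buffer wells were negative controls.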
# POLK inh: blocks human DNA polymerase kappa activity | 400,000 tested, 0.53% active | purified Pol kappa, fluorescent DNA synthesis assay, 10 min | Potency, µM (titrated, usually from 107 µM), inactives show top-dose activity, negative = inhibition, usual class: inhibitors | AID 588579; further: potency means the concentration at half of the fitted maximal effect; on the % scale 0 is the no-effect control and ±100 the full control effect
#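 Fluorescent qHTS in 1536-well format: enzyme (10 nM) and compound sat 15 min at room temperature before 50 nM substrate (final) was added. Signal taken at 0 and 10 min; no-enzyme buffer wells were negative controls.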
# PI5P4K alpha inh: PI5P4K alpha (human) kinase inhibition. PI5P4Kalpha enzyme, ADP-Glo luminescence, 60 min; hits give low values. max response, %. 330,000 tested, 1.2% active; active means max response of -50% or lower; inconclusive means between -30% and -50%; inactive means -30% or higher; further: value at the top dose of about 77 µM; on the % scale 0 is the no-effect control and ±100 the full control effect
# Target sequence (P48426 whole entry, looked up): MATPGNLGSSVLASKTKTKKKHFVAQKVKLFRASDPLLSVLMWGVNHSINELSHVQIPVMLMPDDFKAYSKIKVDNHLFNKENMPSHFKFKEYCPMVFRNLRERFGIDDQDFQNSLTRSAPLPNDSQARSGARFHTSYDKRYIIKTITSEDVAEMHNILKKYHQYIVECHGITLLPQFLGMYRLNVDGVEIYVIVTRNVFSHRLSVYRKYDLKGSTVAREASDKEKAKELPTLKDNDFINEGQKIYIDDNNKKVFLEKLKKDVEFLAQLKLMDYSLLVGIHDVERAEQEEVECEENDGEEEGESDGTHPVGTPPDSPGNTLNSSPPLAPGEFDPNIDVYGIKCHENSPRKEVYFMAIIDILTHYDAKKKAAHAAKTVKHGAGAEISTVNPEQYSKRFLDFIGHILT
#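 Enzyme plus substrate dispensed, test compounds pinned in, then ATP (5 microM final) added. After 60 min at RT, ADP-Glo reagent 1 for 45 min and reagent 2 for 30 min preceded luminescence imaging.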
# * = called active by the depositor; ? = inconclusive; . = no result shown; [ ] = remark or other dose. Unless noted, the call rests on the fitted dose curve; in most records, active means well fitted curve in the direction sought with a large enough effect; inconclusive means small, poorly fitted or top-dose-only effect, or another doubt; inactive means no such curve, though single readings can be large; an effect the other way counts as inactive or inconclusive.
SMILES,FEN1 inhibitor,POLB inh,Pol eta inh,POLI inh,POLK inh,PI5P4K alpha inh
O=C(O)c1cccc(NC(=S)NC(NC(=O)c2cccc([N+](=O)[O-])c2)C(Cl)(Cl)Cl)c1 (centres undefined),-9%,?,56µM*,11%,-9%,1
N[C@@H](Cc1cc(I)c(Oc2cc(I)c(O)c(I)c2)c(I)c1)C(=O)O,9%,.,?,-13%,?,-62*
Cc1ccc(Nc2nnc(SCC(=O)NCCN3C(=O)CSC3=O)s2)cc1C,18%,28%[57.1 µM],-16%,15%,4%,-20
Cc1ccc2c(c1)C(=O)OC(C(=O)Nc1ccccc1C(=O)O)C2 (centres undefined),45%,9%,-11%,2%,-2%[60.1 µM],.
CCCCc1cc(=O)oc2cc(C)c3c(C(C)(C)C)coc3c12,14%,4%,-20%,6%,-15%,.
CCN(CC)C(=O)CSc1nc(-c2ccccc2)cc(-c2ccc(OC)cc2)c1C#N,3%,3%,-16%,-13%,-11%,.
CCOC(=O)c1ccccc1NC(=O)CN(c1cccc(C)c1C)S(=O)(=O)c1ccccc1,-2%,1%,-8%,-8%,4%,.
Cc1nn(CC(=O)NCCc2ccco2)c(=O)c2nn(-c3ccccc3)c(C)c12,-14%,89µM*,32µM*,22µM*,-44%,-25
CCOC(=O)C1=C(C)NC(=O)NC1c1ccco1 (centres undefined),-14%,35µM*,79µM*,45µM*,?,.
O[C@@H]([C@H](O)[C@H](O)CBr)[C@H](O)CBr,13%,.,-12%,-4%,20%,-62*
CC(C)OC(=O)CC(=O)c1sc2nc3c(cc2c1N)CN(C)CC3,?,40µM*,?,11µM*,?,-25
Cc1ccc(CNC(=O)C2CCN(Cc3nc(-c4ccccc4C)oc3C)CC2)cc1,12%,-3%,-24%,15%,-13%,.
C=C1C=C(C(F)F)n2ncc(C(=O)NCCc3ccc(Cl)cc3)c2N1,3%,.,.,26%,8%,.
Cc1ccc(/C=C/C(=O)Nc2ccc(S(N)(=O)=O)cc2)o1,-17%,3%,-20%,?,-28%,-54*
COc1cc([N+](=O)[O-])cc(/C=N/NC(=O)c2ccc(NC(=O)c3ccc(C)cc3)cc2)c1O,8%,-23%,-18%,78%,-7%,-62*
COc1ccc(N2Cc3cccc(C(=O)Nc4ccc(F)cc4)c3C2=O)cc1,4%,6.3µM*,?,?,?,.
O=C1Nc2ccc(I)cc2C1=Cc1cc(Br)c(O)c(Br)c1,35µM*,.,.,45µM*,?,.
COc1cc(OC)c([N+](=O)[O-])cc1/C=N/NC(=O)c1ccncc1,-5%,19%,32µM*,?,-37%,2
COc1ccc(N2C(=O)/C(=C\c3ccco3)N=C2SCC(=O)N(C(C)C)C(C)C)cc1Cl,-5%,56µM*,-10%,5%,-11%,0
COc1cc(OC)c2ccc(=O)oc2c1C(CC(=O)N1CCCC(C)C1)c1ccc2c(c1)OCO2 (centres undefined),5%,40µM*,40µM*,?,?,?
CCC(=O)Nc1ccc(C(=O)Cn2ncc(Cl)c(Cl)c2=O)cc1,16%,?,?,?,?,-56*
COc1ccc(Cn2c(CNS(=O)(=O)c3ccc(Cl)s3)nc3cccnc32)cc1,6%,-21%,-15%,11%,-1%[60.1 µM],.
CN(C)c1ccc(-c2cc(N(C)Cc3ccco3)ncn2)cc1,.,.,.,.,-2%[60.1 µM],.
CC(=O)Nc1ccc(NC(=O)C/C(C)=N/NC(=O)COc2cc(C)c(Br)cc2Br)cc1,-21%,?,-17%,27%,4%,-2
C#CCOCCOCCOCCNc1nc(N2CCN(C(=O)[C@H](CCC(=O)O)n3cc(C(N)[C@H](C)CC)nn3)CC2)nc(N2CCN(C(=O)[C@H](CCC(=O)O)n3cc(C(N)[C@H](C)CC)nn3)CC2)n1 (some centres undefined),5%,2%,25µM*,?,-54%,-1
SMILES,FEN1 inhibitor,POLB inh,Pol eta inh,POLI inh,POLK inh,PI5P4K alpha inh
COc1ccc(C2=NN(C(=O)CSc3nc4ncc(Cl)cc4[nH]3)C(c3ccco3)C2)cc1 (centres undefined),-3%,11%,-11%,45µM*,89µM*,-30
Cc1nc2ccc([N+](=O)[O-])cc2c(=O)n1Cc1cccc(Br)c1,-21%,79µM*,-3%,20%,-10%,-4
Cc1ccn2c(=O)nc(SCC(=O)Nc3ccc4c(c3)OCCO4)nc2c1,4%,.,?,56µM*,-11%,?
O=C(CCC(=O)N1CCSc2ccccc21)NC1CCCCC1,0%,-1%,-5%,50%,19%,-4
Cc1ccn2c(=S)[nH]nc2c1,.,.,-4%,.,.,-78*
O=C(CCS(=O)(=O)c1ccccc1)Nc1ccc2c(c1)OCO2,2%,11µM*,-8%,?,?,?
Cc1cc(/C=C2/C(=N)N3C(c4ccccc4)=CSC3=NC2=O)c(C)n1-c1ccccc1,-5%,5%,-21%,67%,-14%,?
O=C(O)/C(=N/NC(=O)c1ccc(Cl)cc1)c1ccccc1,-5%,25µM*,-14%,8%,1%,1
COC(=O)/C(=C(O)\C=C\c1ccccc1[N+](=O)[O-])c1nc2ccccc2[nH]1,?,-17%,-29%,?,-15%,-2
COc1cc(/C=C/C(=O)O)cc(S(=O)(=O)NNC(=O)c2ccc3c(c2)OCO3)c1OC,-2%,.,-9%,51%,-3%,5
CN1CCN(C(=S)NC(=O)c2ccc(Br)cc2)CC1,11%,9%,-13%,20%,-4%,-8
Cn1cnc(S(=O)(=O)N2CCN(c3cccc(C(F)(F)F)c3)CC2)c1,-5%,-11%,-9%,17%,-2%,7
Cc1ccn2c(-c3n[nH]c(=S)n3Cc3ccccc3)c(C)nc2c1,1%,?,-5%,0%,-13%,-29
O=C(NC12CC3CC(CC(C3)C1)C2)N1CCN(C(=O)c2ccco2)CC1,-1%,10%,-19%,50%,8%,1
Cc1ccccc1S(=O)(=O)N(C)C[C@H]1OCc2cnnn2CCCC(=O)N([C@H](C)CO)C[C@H]1C,.,.,-10%,.,.,3
Cn1ccs/c1=N\C(=O)Nc1cccc(C(F)(F)F)c1,10%,7%,-7%,-14%,-20%,-1
N#CC1=C(N)SC(N)=C(C#N)C1CCc1ccccc1,-6%,-20%,2%,21%,?,-84*
Cc1cc(C(=O)Cn2c(CO)nc3ccccc32)c(C)n1C,6%,-11%,-3%,79µM*,-26%,-29
